Bioassay records: PubChem, National Center for Advancing Translational Sciences (NCATS)
ELG1 genotoxic = qHTS screen for small molecules that induce genotoxicity in human embryonic kidney (HEK293T) cells expressing luciferase-tagged ELG1; HEK293T ELG1-luciferase reporter, luminescence, 16 h; Potency, µM (highest dose often 46 µM), inactives show at the highest dose activity change, positive = activation, usual class: activators; actives 1.3% (n = 330,000); AID 504466, 2011; note: % of control where 0% means no effect; nearly all actives have a fitted effect of over 60% in size
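Screening used a luciferase reporter fused to human ELG1 in HEK293T cells. Luminescence was read on a CCD plate imager after 16 hr exposure and 30 min ONE-Glo incubation.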
Rab9 prom act = qHTS Assay for Rab9 Promoter Activators; Potency, µM (doses to about 9.22 µM), inactives show at the highest dose activation, negative = inhibition, hits mostly activators; actives 2.8% (n = 320,000); Huh7 Rab9 promoter-luciferase reporter, luminescence, 24 h; note: % of control where 0% means no effect; nearly all actives have a fitted effect of over 60% in size
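Luminescence read-out: Huh7 cells stably expressing Rab9-luciferase, treated 24 h with compound at 37 °C, then lysed with luciferase reagent for 10 min at ambient before reading.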
Luc counter = Counterscreen for Luciferase (Kinase-Glo TM) Inhibition. Luciferin 4-monooxygenase (Photuris pensylvanica), Q27757. Kinase-Glo luciferase, ATP luminescence, 8 min. Potency, µM (highest dose often 38.3 µM), for inactives: at the highest dose activity change, negative = inhibition, most hits filed as inhibitors. actives 0.28% (n = 200,000). AID 1379, 2008; note: % is set by controls: 0 for no effect and ±100 for the full control effect; nearly all actives have a fitted effect of over 60% in size
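Inhibition of Kinase-Glo luciferase light generation was assessed at 10 uM ATP in pH 7.2 imidazole buffer, with luminescence measured after eight minutes at ambient temperature.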
NPC1 prom act = qHTS Assay for NPC1 Promoter Activators. Huh7 NPC1 promoter luciferase reporter, 24 h. Potency, µM (titrated, usually from 9.22 µM), inactives show at the highest dose activation, usual class: activators. actives 2.4% (n = 320,000). AID 485313, 2010; note: % of control where 0% means no effect; nearly all actives have a fitted effect of over 60% in size
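Luciferase expression driven by the NPC1 promoter was measured in stably transfected Huh7 cells after a 24 h compound incubation, using a luciferase reagent and a luminescence read.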
FLuc modulator = qHTS profiling assay for firefly luciferase inhibitor/activator using purifed enzyme and Km concentrations of substrates (counterscreen for miR-21 project); Luciferin 4-monooxygenase (Photinus pyralis), P08659; purified FLuc, Km substrates, luminescence inhibition; actives 6.9% (n = 360,000); Potency, µM (series often up to 57.5 µM), for inactives: top-dose activity change, negative = inhibition, actives largely listed as inhibitors; AID 588342, 2011;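 note: plate controls were vehicle for no effect and reference inhibitor for full effect; nearly all actives have a fitted effect of over 55% in size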
Target sequence (P08659 whole entry, looked up): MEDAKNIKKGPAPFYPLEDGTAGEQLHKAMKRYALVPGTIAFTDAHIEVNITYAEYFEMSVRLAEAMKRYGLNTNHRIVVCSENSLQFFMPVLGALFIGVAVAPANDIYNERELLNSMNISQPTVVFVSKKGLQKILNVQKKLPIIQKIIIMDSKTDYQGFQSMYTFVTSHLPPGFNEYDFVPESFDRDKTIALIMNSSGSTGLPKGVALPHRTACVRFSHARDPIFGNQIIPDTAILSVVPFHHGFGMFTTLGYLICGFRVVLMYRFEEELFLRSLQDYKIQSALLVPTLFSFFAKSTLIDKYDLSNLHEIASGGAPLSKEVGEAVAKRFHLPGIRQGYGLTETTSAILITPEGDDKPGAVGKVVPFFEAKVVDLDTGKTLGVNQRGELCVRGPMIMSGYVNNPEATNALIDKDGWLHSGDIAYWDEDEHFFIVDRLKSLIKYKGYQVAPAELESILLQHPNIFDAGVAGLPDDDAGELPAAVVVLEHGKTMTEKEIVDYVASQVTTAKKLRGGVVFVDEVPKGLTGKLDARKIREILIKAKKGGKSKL
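Biochemical qHTS of compounds, final roughly 60 µM downward over six points, against 10 nM purified firefly luciferase using Km concentrations of substrates (10 uM D-luciferin, 10 uM ATP) in Tris acetate pH 7.5 buffer; luminescence output.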
SMN2 splice enh = qHTS Assay for Enhancers of SMN2 Splice Variant Expression. Potency, µM (doses to about 46.1 µM), for inactives: at the highest dose activity change, positive = activation, actives largely listed as activators. actives 2.8% (n = 210,000). HEK293 SMN2-luciferase splicing reporter, luminescence, 30-36 h; note: % of control where 0% means no effect; nearly all actives have a fitted effect of over 55% in size
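HEK293 cells carry an SMN2 minigene-luciferase reporter in which exon 7 inclusion puts luciferase in frame. Cells were seeded at 2000 cells/well, attached for 10-12 hours, then exposed to compounds for 30-36 hours at 37C before ONE-Glo luminescence.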
Active calls of the source: *; ? = inconclusive; / = no result given; [ ] = dose if it differs, or a comment. Most compounds without a hit are left out; they make up all but 7.3% or so of the library. Calls come from the whole dose curve; as a rule, active = well fitted curve in the direction sought with a large enough effect; inconclusive = small, poorly fitted or top-dose-only effect, or another doubt; inactive = no such curve, though single readings can be large; an effect the other way counts as inactive or inconclusive. Potency is the fitted concentration of half-maximal effect.

SMILES | ELG1 genotoxic | Rab9 prom act | Luc counter | NPC1 prom act | FLuc modulator | SMN2 splice enh
NS(=O)(=O)c1ccc(N/C=C/C(=O)c2ccc(Br)cc2)cc1 | ? | 2.82µM* | 0.5% | ? | -13.5% | ?
CCCCC(NC(=O)Cc1c(C)c2cc3c4c(oc3c(C)c2oc1=O)CCCC4)C(=O)O (stereo not drawn) | -1.5% | -1.1% | / | -3.3% | ? | /
Cc1cc(/C=C2/C(=N)N3C(=NC2=O)SN=C3S(C)(=O)=O)c(C)n1-c1ccccc1F | -3.2% | 3.16µM* | -3.8% | 3.16µM* | 0.301µM* | 12.6µM*
CC(C)CS(=O)(=O)C1=NN2C(=N)/C(=C\c3ccc(OC(=O)c4ccco4)cc3)C(=O)N=C2S1 | -1.3% | -0.2% | / | -4.1% | -16.7% | /
C(=N\Nc1nncc2ccccc12)/c1ccccn1 | 0.366µM* | ? | / | ? | 1.69µM* | /
Cc1cc(/C=C\c2nc(O)c([N+](=O)[O-])c(=O)[nH]2)c(C)n1-c1ccccc1 | 2.5% | 2.0% | 1.2% | -1.8% | 10.7µM* | 12.3%
Cc1cc2cc(CNC(=O)CC(C)C)ccc2n1C | 2.1% | 2.8% | -2.7% | 2.2% | 2.5% | -20.0%
O=c1oc(CCCO)cc2ccc(/C=C/c3cccc([N+](=O)[O-])c3)cc12 | 4.11µM* | -6.3% | / | 3.98µM* | ? | /
COC(=O)/N=C(/Cc1ccc(OC)cc1)c1ccc(OC)cc1 | 8.4% | 17.4% | / | 18.5% | 0.757µM* | /
N#Cc1c(SCC(=O)Nc2nc3ccccc3s2)sc2c(O)cc(=O)[nH]c12 | 1.4% | 17.4% | / | 1.0% | 2.39µM* | /
N#C/C(=C\c1ccc(O)c(O)c1)C(=O)N1CCc2ccccc21 | -5.5% | -10.5% | / | -11.3% | ? | /
COc1ccc2ccc(Oc3ncccn3)cc2c1 | 15.2% | ? | 0.5% | 8.7% | -24.1% | 17.5%
O=C(CCCc1ccccc1)N=C1SC2CS(=O)(=O)CC2N1c1ccccc1 (stereo not drawn) | 0.2% | 0.5% | / | -2.2% | 0.0% | /
Cc1ccccc1Nc1nc(N)nc(COC(=O)[C@@H](NC(=O)c2c(F)cccc2F)C(C)C)n1 | -5.5% | 0.7% | / | 0.2% | 3.3% | /
CCC(C)NC(=O)c1cc(-c2ccccc2O)on1 (stereo not drawn) | ? | ? | -2.2% | 17.6% | ? | -3.6%
COc1cccc(Nc2nc(-c3cccc(N4C(=O)c5ccccc5C4=O)c3)cs2)c1 | 7.7% | 6.8% | 0.8% | 13.3% | 2.39µM* | 20.9%
CN(C)c1ccc(C=C2C(=O)OC(C)(C)OC2=O)cc1 | -6.9% | -1.3% | -6.2% | -6.1% | 19µM* | -28.5%
C=CCNC(=O)/C(C#N)=C/c1ccccc1OCc1ccc(C(=O)OC)cc1 | ? | 1.8% | 1.3% | -6.5% | 0.7% | ?
O=C(NCCc1ccccc1)C(=O)Nc1cccc(Br)c1 | / | / | / | / | 0.4% | -1.6%
C[C@@H](NC(=O)c1coc(=O)c(Br)c1)c1ccccc1 | 20.6µM* | 8.2% | 4.5% | 2.0% | -2.3% | 12.6µM*
CCOc1ccc(NC(=O)Cn2nnc(-c3ccc(C(N)=O)cc3)n2)cc1S(=O)(=O)N1CCCC1 | 25.0% | 13.1% | / | -2.9% | 6.75µM* | /
Cc1ccc(-c2csc(Cc3nc(-c4ccc5c(c4)CCC(=O)N5)cs3)n2)cc1 | -23.6% | 1.0% | / | -5.2% | ? | /
OCCCNc1c2c(nc3cc(-c4ccc(Cl)cc4)nn13)CCC2 | 4.9% | -0.4% | -0.9% | -0.2% | 12µM* | /
COCCn1c(=O)[nH]c2cc(C(=O)Nc3nnc(C)s3)ccc21 | ? | ? | / | 27.1% | 13.5µM* | /
COc1ccccc1C1N=C(c2ccccc2C)NO1 (stereo not drawn) | 10.3µM* | ? | / | 21.5% | 8.49µM* | /
SMILES | ELG1 genotoxic | Rab9 prom act | Luc counter | NPC1 prom act | FLuc modulator | SMN2 splice enh
O=C(NCc1ccccn1)c1nc(Cn2cc([N+](=O)[O-])cn2)no1 | 4.8% | -0.1% | / | -1.3% | -0.2% | /
COC(=O)c1ccc(COc2ccccc2/C=C(\C#N)C(=O)Nc2ccc(C)cc2)cc1 | 20.6µM* | 2.82µM* | -2.2% | ? | 8.49µM* | -40.7%
Cc1cccc(-n2ncc3c(NC4CCCCC4)ncnc32)c1 | ? | 2µM* | -0.8% | 4.47µM* | 1.51µM* | ?
O=C(c1ccc([N+](=O)[O-])o1)N1CCc2ccccc21 | 1.0% | 26.9% | / | 3.5% | -0.9% | /
Cc1ccc2nc(-c3ccc(NC(=O)c4ccccc4S(C)(=O)=O)cc3)sc2c1 | / | / | / | / | 21.3µM* | /
Cc1oc2ccc(OCc3ccccc3Cl)cc2c1C(=O)O | -0.2% | -0.9% | / | -0.8% | 0.1% | /
Cc1cccc(-n2ncc3c(N4CCCC4)ncnc32)c1 | ? | 0.631µM* | -7.2% | 0.501µM* | 0.953µM* | 1.58µM*
C=CCSc1nc2c(cnn2-c2ccccc2)c(=O)n1N | ? | 1.41µM* | / | 1.41µM* | 8.49µM* | /
O=C(O)CCCN1C(=O)c2cccc3cccc(c23)C1=O | -0.2% | 2.6% | / | -2.7% | -0.6% | /
CC1CN(S(=O)(=O)c2ccc(C(=O)Nc3nnc(-c4ccco4)o3)cc2)CC(C)O1 (stereo not drawn) | -14.7% | -30.5% | 1.6% | -4.3% | -11.2% | -37.0%
COc1ccc(NC(=O)c2cnc(SCC(=O)NCCc3ccccc3)n(C)c2=O)cc1 | -0.5% | 2.2% | / | -1.6% | -3.2% | /
COc1ccccc1Nc1nc(C)c(C(=O)Nc2ccccc2)s1 | 1.0% | 12.4% | 2.4% | -5.1% | 15.1µM* | 4.6%
O=C(c1cc2ccccc2s1)N1CCOCC1 | -0.6% | 0.9% | / | 8.5% | -6.1% | /
CCOc1cc(C(=O)Nc2cc(C)ccn2)cc(OCC)c1OCC | -16.0% | 1.1% | -2.0% | 0.3% | 3.5% | -6.1%
Cc1ccc(C(=O)CC(=O)c2cc(Cl)ccc2O)cc1 | 14.6µM* | 19.3% | 18.3% | 18.7% | 16.9µM* | 26.0%
O=C1c2ccccc2CN1c1ccccc1 | ? | 2µM* | / | ? | 16.9µM* | /
CCOc1ccc(N2C(=O)c3cccnc3C2Nc2ccc(F)cc2)cc1 (stereo not drawn) | 0.3% | 0.1% | -0.9% | 3.1% | -9.3% | -8.4%
O=C(N[C@@H]1C/C=C\C[C@@H](CC(=O)N(CCO)Cc2ccccc2)C(=O)N[C@@H](c2ccccc2)COC1=O)OCC1c2ccccc2-c2ccccc21 | -1.6% | / | / | / | / | /
CSc1ccc(/C=C(\C#N)C(=O)NC2CCCCC2)cc1 | 1.1% | -3.5% | -4.6% | -2.4% | 3.0% | -6.7%[1.84 µM]
COc1ccccc1CNC(=O)c1cccc(NC(=O)c2ccccc2)c1 | -8.6% | 1.6% | 2.1% | 0.6% | ? | -3.3%
Cc1ccc(NC(=O)CSc2nncc3ccccc23)cc1 | -0.5% | 2.9% | / | -6.2% | -24.7% | /
Cc1cc(CNC(=O)c2cccc(OC3CCN(S(=O)(=O)N(C)C)CC3)c2)on1 | 12.1% | ? | / | 3.55µM* | 15.1µM* | /
O=C(Nc1ccc(Cl)c(Cl)c1)Nc1ccccc1C(=O)O | 2.31µM* | 0.316µM* | -11.6% | 0.355µM* | 0.536µM* | 4.47µM*
O=C(N/N=C/c1ccccn1)c1ccc(NC(=O)c2ccccc2Cl)cc1 | -7.5% | 0.1% | / | -2.2% | ? | /
